Test results published in PubChem BioAssay (NCATS).
Inconclusive results are not listed. The source made the active and inactive calls. The call rests on the fitted dose curve; in most records, active means well fitted inhibition curve with a large enough effect; inconclusive means small, poorly fitted or top-dose-only effect; inactive means flat fitted curve, though single readings scatter.
On the % scale 0 is the no-effect control and ±100 the full control effect; potency means the concentration at half of the fitted maximal effect.

Each compound was assayed on KB-3-1 (assay: Cytotoxic Profiling of Annotated Libraries Using Quantitative High-Throughput Screening (AID 1296008; further: nearly all actives have a fitted effect of over 60% in size)). Conditions: Five cell lines viability, CellTiter-Glo ATP luminescence, 48-72 h; max response: stronger effect = lower value.
Summary of the method: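 Compounds were pin-transferred onto cells and incubated 48 or 72 hr at 37 degree Celsius, 95% humidity. CellTiter-Glo was added, plates sat 10 min at room temperature, then ATP-coupled luminescence was imaged as the viability read-out.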
In the case of `CC1(C)CC[C@]2(C(=O)O)[C@H](O)C[C@]3(C)C(=CCC4[C@@]5(C)CC[C@H](O[C@@H]6O[C@H](CO[C@@H]7OC[C@H](O)[C@H](O)[C@H]7O[C@@H]7OC[C@@H](O)[C@H](O)[C@H]7O)[C@@H](O)[C@H](O)[C@H]6O[C@@H]6O[C@H](CO)[C@@H](O)[C@H](O)[C@H]6O)C(C)(C)C5CC[C@]43C)[C@@H]2C1` (some centres undefined), the max response is reported as 4.84% (inactive).
With `O=C1C=CC2OC(c3ccccc3)C(O)C2O1` (centres undefined) the max response was -14.2% (inactive).
In the case of `CC1=C(COC2OC(CO)C(O)C(O)C2O)C(C(CO)C(=O)O)CC1` (centres undefined), the max response is reported as 9.18% (inactive).
With `CC(C(O)/C=C/C(C)(C)O)C1CCC2(C)C3C(=O)C=C4C(CCC(O)C4(C)C)C3(C)CCC12C` (centres undefined) the outcome was “inactive”.
For `C=C(CO)C12OC1C1(C)C(=CC2=O)C(O)C(O)CC1C` (centres undefined), the max response was 3.94% (inactive).
With `O=S(=O)(c1ccc(S(=O)(=O)n2cnc3ccccc32)cc1)N1CCCCCC1` the max response was 6.01% (inactive).
With `C[C@H]1CC[C@@]2(OC1)O[C@H]1CC3C4CC[C@H]5C[C@@H](O)[C@H](O)C[C@]5(C)C4=CC(=O)[C@]3(C)[C@H]1[C@@H]2C` (some centres undefined) the max response was 0.923% (inactive).
In the case of `C/C1=C\C[C@]2(C)C(=O)C(O)=C([C@H](C)CO)[C@H]2C/C=C(\C)[C@@H](O)CC/C(C)=C/CC1`, the max response is reported as 0.384% (inactive).
`COc1c(C)c(OCC(O)C(C)(C)O)cc2c1COC2=O` (centres undefined) was tested, and the outcome was “inactive”.
For `C1CCC[C@H]2CCCN3CC[C@@H](CCCCCC[C@@H]4CCCN5CC[C@@H](CC1)O[C@@H]45)O[C@@H]23`, the max response was 8.9% (inactive).
For `Cc1cc(NC(=O)Nc2ccc(F)c(F)c2)n(-c2ccccc2)n1`, the max response was 4.72% (inactive).
`C[C@@H]1CC[C@]2(C(=O)OC3OC(CO)C(O)C(O)C3O)CC[C@]3(C)C(=CCC4[C@@]5(C)CC[C@H](O)[C@](C)(C(=O)O)C5CC[C@]43C)C2[C@]1(C)O` (some centres undefined) was tested, and the max response was 4.37% (inactive).
For `O=C(NCC(O)CO)c1ccncc1Nc1ccc(I)cc1F` (centres undefined), the outcome was “inactive”.
For `CC(O)CCC1C(CO[C@@H]2O[C@H](CO)[C@@H](O)[C@H](O)[C@H]2O)CC(O)CC1(C)C` (some centres undefined), the max response was 8.38% (inactive).
For `N#Cc1ccc(C(=O)N2CCC3(CC2)N=C(N)c2c(F)ccc(F)c2N3)cn1`, the max response was -9.49% (inactive).
With `COc1cc([C@H]2c3cc(O)c(OC)cc3C[C@@H](CO[C@@H]3O[C@H](CO)[C@@H](O)[C@H](O)[C@H]3O)[C@@H]2CO)ccc1O` the outcome was “inactive”.
With `CC(=O)NC1C(OC(C)(C)C2CCC3(C)C=C(C4CCC5C4(C)CC(O)C4OC(C(C)(C)O)CCC45C)CCC3O2)OC(CO)C(O)C1O` (centres undefined) the max response was -23.5% (inactive).
With `COC(=O)C1=CO[C@@H](O)C2C(CO)=CCC12` (some centres undefined) the max response was -1.48% (inactive).
For `Nc1ncnc2c1ncn2CCNCCCCCO`, the outcome was “inactive”.
`CC(=O)OC1C[C@]2(C)C(O)CC(C)=C[C@H](OC(=O)c3ccc(O)cc3)C2[C@]1(O)C(C)C` (some centres undefined) was tested, and the max response was 4.36% (inactive).
`N#C[C@@H]1CCCN1C(=O)CNC12CC3CC(CC(O)(C3)C1)C2` was tested, and the outcome was “inactive”.
`COc1cc(C(=O)OC[C@H]2O[C@@H](Oc3ccccc3/C=C/C(=O)O)[C@H](O)[C@@H](O)[C@@H]2O)cc(OC)c1OC` was tested, and the max response was 5.09% (inactive).
In the case of `CC(C)CC(=O)OC1OC=C(CO[C@@H]2O[C@H](CO)[C@@H](O)[C@H](O)[C@H]2O)C2CC(O)C(O)(CO)C12` (some centres undefined), the max response is reported as 2.5% (inactive).
For `Cc1cc(Nc2nc(NC(C)c3ncc(F)cn3)ncc2Cl)n[nH]1` (centres undefined), the outcome was “inactive”.
In the case of `CC(=O)O[C@H]1C[C@@](O)(C(C)C)C2[C@@H](OC(=O)c3ccc(O)cc3)C[C@@]3(C)O[C@H]3C[C@]21C` (some centres undefined), the max response is reported as 2.79% (inactive).
With `C=C[C@H]1C(O[C@@H]2O[C@H](CO)[C@@H](O)[C@H](O)[C@H]2O)OC=C2C(=O)N3CCc4c([nH]c5ccccc45)[C@H]3C[C@H]21` (some centres undefined) the max response was 3.99% (inactive).
`O=C(CCCCN1CCOCC1)Nc1ccc(-c2cccnc2)cc1` was tested, and the max response was 3.7% (inactive).
For `CCc1cc(CN2CC(C(=O)O)C2)sc1-c1noc(-c2ccc(Oc3ccccc3)cc2)n1`, the max response was -20.8% (inactive).
For `C[C@@H]1CCC2C(C)(C)[C@H](O)CC[C@]2(C)[C@@]12Cc1c(O)cc3c(c1O2)CN([C@@H](CCC(=O)O)C(=O)O)C3=O` (some centres undefined), the max response was 6.48% (inactive).
With `CC1OC(OCC2OC(OC3CCC4(C)C(CCC5(C)C4CC=C4C6CC(C)(C)CCC6(C(=O)OC6OC(CO)C(O)C(O)C6O)CCC45C)C3(C)CO)C(O)C(O)C2O)C(O)C(O)C1O` (centres undefined) the max response was 9.22% (inactive).
In the case of `CN(CCc1ccc(Nc2ncc(-c3cccnc3)s2)cc1)Cc1ccccc1`, the max response is reported as -12.1% (inactive).
`COc1ccc2[nH]c3c(-c4cccc5ccccc45)nccc3c2c1` was tested, and the Potency was 820 nM (active).
`C[C@@H]1CCC2C(C)(C)[C@H](O)CC[C@]2(C)[C@@]12Cc1c(O)cc3c(c1O2)CNC3=O` (some centres undefined) was tested, and the max response was 9.73% (inactive).
For `CC(O)CO[C@@H]1O[C@H](CO)[C@@H](O)[C@H](O)[C@H]1O` (some centres undefined), the outcome was “inactive”.
`OC[C@H]1O[C@@H](OC[C@H]2O[C@@H](OC/C=C/c3ccccc3)[C@H](O)[C@@H](O)[C@@H]2O)[C@@H](O)[C@@H]1O` was tested, and the outcome was “inactive”.
For `CC1COC(Nc2ccc3ncnc(Nc4ccc(OCc5nccs5)c(Cl)c4)c3c2)=N1` (centres undefined), the max response was -8.52% (inactive).
For `C[C@H](O)[C@H](O)/C=C/c1cccc(O)c1CO`, the max response was 8.41% (inactive).
`COc1cc(C)c(C(=O)O[C@H]2[C@@H](OC(C)=O)[C@H](n3ccc(=O)[nH]c3=O)O[C@@H]2CO)c(OC)c1` was tested, and the max response was 0.943% (inactive).
`CN[C@H](CC(C)C)C(=O)N[C@H]1C(=O)N[C@@H](CC(N)=O)C(=O)N[C@H]2C(=O)N[C@H]3C(=O)N[C@H](C(=O)N[C@H](C(=O)O)c4cc(O)cc(O)c4-c4cc3ccc4O)[C@H](O[C@H]3C[C@](C)(N)[C@@H](O)[C@H](C)O3)c3ccc(c(Cl)c3)Oc3cc2cc(c3O[C@@H]2O[C@H](CO)[C@@H](O)[C@H](O)[C@H]2O[C@H]2C[C@](C)(NCc3ccc(-c4ccc(Cl)cc4)cc3)[C@@H](O)[C@H](C)O2)Oc2ccc(cc2Cl)[C@H]1O` was tested, and the outcome was “inactive”.
